Screening data deposited in PubChem BioAssay by The Scripps Research Institute Molecular Screening Center.
GAA850 FXN act: activators of GAA850 frataxin (FXN) promoter | HEK293 lucGAA850 FXN promoter luciferase reporter, 24 h; percent of 10 µM SAHA response | activation, % at 6 µM | 360,000 compounds, 0.56% hits;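 active means activation above the average of all compounds screened plus 3 SD, cutoff fixed separately per campaign, cut at about 7.5% in these data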;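 further: 0% = DMSO wells and 100% = 10 µM SAHA wells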
ssDAF-12 act: activates DAF-12 receptor from parasite S. stercoralis; HEK293 ssDAF-12/GRIP1 lit1-tk-luc reporter, luminescence; % of 3 µM dafachronic acid response; activation, % at 6.8 µM; AID 652126; 370,000 compounds, 1% hits;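 active means activation above the mean over all tested compounds plus 3 SD, cut at about 0.9% in these data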;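 further: 0% = DMSO-only wells and 100% = 3 µM delta7-dafachronic acid wells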
hgDAF12 agonist: activates the H. glycines DAF-12 receptor ligand-binding domain; HEK293 GAL4-hgDAF12 UAS-luciferase reporter, agonist luminescence; normalized to butyrate control; activation, % at 6.8 µM; 370,000 compounds, 1.8% hits; AID 687014;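 active means activation above a cutoff set at the mean of all screened compounds plus 3 SD, cut at about 10% in these data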;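 further: 0% = DMSO wells and 100% = sodium butyrate wells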
DAX1 inh-1: inhibitors of human orphan nuclear receptor DAX1 (NR0B1); 340,000 compounds, 0.99% hits; inhibition, % at 6.75 µM; AID 504766; HEK293 Gal4-DAX1 luciferase reporter, luminescence;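 active means inhibition above the mean over all tested compounds plus 3 SD, cut at about 4.2% in these data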;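 further: 0% = DAX1-transfected cells with DMSO and 100% = empty-vector control cells with DMSO; inhibition shows as a rise in luminescence from relieved DAX1 repression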
Target sequence (P51843 207-470 limits assumed): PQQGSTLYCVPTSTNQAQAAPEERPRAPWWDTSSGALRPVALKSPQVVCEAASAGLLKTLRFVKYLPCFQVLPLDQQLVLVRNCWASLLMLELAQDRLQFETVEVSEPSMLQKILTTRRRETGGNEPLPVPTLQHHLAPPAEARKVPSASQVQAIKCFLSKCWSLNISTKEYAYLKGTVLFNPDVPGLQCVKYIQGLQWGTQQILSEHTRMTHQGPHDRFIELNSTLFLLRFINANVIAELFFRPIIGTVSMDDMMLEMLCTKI
hcDAF12 agonist: H. contortus DAF-12 activation, primary screen; activation, % at 6.8 µM; AID 652067; 370,000 compounds, 1.4% hits; HEK293 hcDAF-12 lit1-tk-luc reporter, luminescence; 0% DMSO, 100% Δ7-dafachronic acid;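 active means activation above the mean of all tested compounds plus 3 SD, cut at about 5.5% in these data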;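 further: 100% = response to 3 µM Δ7-dafachronic acid high control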
DAX1 inh-2: inhibitors of DAX1 repression of SF-1 activated StAR promoter | AID 652010 | 370,000 compounds, 1.1% hits | inhibition, % at 6.8 µM | HEK293T StAR-luciferase reporter, SF-1/DAX-1 repression relief;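 active means inhibition above the mean over all tested compounds plus 3 SD, cut at about 3.6% in these data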;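 further: 0% = DAX-1 cells with DMSO and 100% = cells lacking DAX-1 with DMSO; higher inhibition means more luminescence from relief of DAX-1 repression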
* hit, by the source's call; . = not tested or not shown. This is a sample that favours compounds with a hit; in the whole collection about 4.5% have one here.

SMILES	GAA850 FXN act	ssDAF-12 act	hgDAF12 agonist	DAX1 inh-1	hcDAF12 agonist	DAX1 inh-2
Cc1ccc(O)c(NC(=S)NC(=O)/C=C/c2ccco2)c1	1.2	-0.2	11.5*	0.1	3.6	-1.4
CCn1c2ccccc2c2cc(C=NNC(=O)c3ccoc3C)ccc21	.	-0.9	11.5*	.	-0.9	-2.2
O=C(Nc1ccc(CN2CCOCC2)cc1)c1cc2ccccc2o1	4.2	-0.5	8.1	-0.8	5.5	3.6*
CC1CCN(Cc2nc(-c3ccccc3)no2)CC1	2.9	-0.6	13.2*	3.5	5.4	1.3
N#Cc1ccccc1NC(=O)CN1C(=O)NC2(CCCC2)C1=O	0.8	-0.8	-1.2	4.7*	4.9	0.1
COc1ccc(/C=N/NC(=O)c2[nH]ncc2Br)c(OC)c1	5.3	-0.4	11.2*	2.4	1.1	1.3
CCc1cc2c(=O)c(-c3cnn(-c4ccccc4)c3)c(C)oc2cc1OCC(=O)Nc1ccc(F)c(F)c1	2.0	1.9*	1.2	0.2	0.7	0.4
Nc1[nH]c(C(=O)c2ccc(Br)cc2)c(-c2ccc(Br)cc2)c1C(=O)N1CCCCC1	.	-0.8	1.5	.	-1.7	.
Cc1cccc(Cn2c(-c3ccc[nH]c3=O)nc3ccccc32)c1	2.0	-1.3	-0.2	0.2	-1.8	-0.4
COc1ccc(NC(=O)CSc2nc(C(C)C)nc3c2c(=O)n(C)c(=O)n3C)c(OC)c1	-1.0	-1.3	-2.3	-0.2	-0.7	-2.6
Cc1cc(C(=O)N2CCC(CO)(Cc3cccc(C(F)(F)F)c3)CC2)n[nH]1	0.6	-1.1	-1.7	-0.7	-0.7	0.4
CC(=O)Nc1ccc(C(=O)N2CCCCC2c2cc(C(=O)NC(C)C)no2)cc1 (stereo unspecified)	-1.4	-1.6	-0.2	.	0.2	-0.6
CSc1ccccc1C(=O)Nc1nc2ccccc2[nH]1	5.5	0.0	9.9	1.1	5.6	3.8*
COc1ccc(-n2ncc3c(NCc4cccnc4)ncnc32)cc1	2.2	0.1	11.3*	2.4	3.3	2.1
CC(=O)Cc1nsc(Nc2ccc3c(c2)OCCO3)n1	2.5	0.2	11.6*	2.1	2.2	0.9
CN(c1ccccc1)c1nc(N)c([N+](=O)[O-])c(Nc2cccc(F)c2)n1	5.5	-1.5	1.9	-0.5	-2.3	0.1
COc1ccc(CCNC2CC(=O)N(CCc3ccccc3)C2=O)cc1 (stereo unspecified)	-0.8	-1.6	-1.6	4.5*	-0.8	-0.1
O=C(Nc1ccc2nccnc2c1)Nc1ccccc1Cl	3.4	-1.6	11.0*	1.6	-0.8	0.4
C=CCN(CC=C)CC(O)CN(c1cc([N+](=O)[O-])ccc1OC)S(=O)(=O)c1ccccc1 (stereo unspecified)	-3.2	-0.3	2.4	0.0	1.2	3.8*
Cc1cccc(C)c1NC(=O)CN(C)C(=O)CCC(=O)N1CCOCC1	-0.5	-1.7	2.2	-1.1	-0.5	-0.1
O=C(NCc1ccccn1)c1ccc(NC(=O)c2ccco2)cc1	-0.3	1.3*	-1.4	0.9	-2.1	0.7
Cc1cc2c(c(C)c1CCO)C(=O)[C@H](C)C2	1.1	-0.6	2.5	4.7*	-1.1	1.1
CC1CN(C(=O)/C=C/c2ccc(SC(F)F)cc2)CC(C)O1 (stereo unspecified)	0.9	-1.0	-1.2	1.6	0.7	-0.2
CC(=O)c1cc(-c2ccc(Oc3ccccc3)cc2)c(=O)n2c1CCC2	.	-2.0	-5.5	.	-0.5	-1.4
O=C(Nc1ccccn1)c1ccc2c(c1)OCCO2	1.4	-0.3	12.6*	1.9	3.3	4.2*
SMILES	GAA850 FXN act	ssDAF-12 act	hgDAF12 agonist	DAX1 inh-1	hcDAF12 agonist	DAX1 inh-2
COC(=O)c1sc2nc(CSc3nc4ccc(C)cc4[nH]3)[nH]c(=O)c2c1C	-0.5	-0.7	-0.5	-0.7	6.1*	0.4
O=C(Nc1nccs1)c1ccc([N+](=O)[O-])cc1	4.2	1.2*	6.3	0.7	4.8	0.4
COc1ccc(NC(=O)C2C(c3ccc4c(c3)OCO4)=Nc3ccccc3N2C(C)=O)cc1 (stereo unspecified)	.	0.8	9.5	.	6.2*	1.9
O=C(NCCCCCCNC(=O)c1cccs1)c1cccs1	0.6	0.1	-0.2	0.5	-0.4	0.1
COC(=O)c1c(-c2cccnc2)csc1NC(=O)c1cc(C)on1	6.5	0.2	6.7	0.9	6.5*	4.5*
O=c1sc(Nc2ccccc2)nc2ccsc12	5.7	-0.3	8.7	1.6	6.2*	1.9
CC(=O)Nc1ccc(S(=O)(=O)NCC2CCCO2)cc1 (stereo unspecified)	0.2	-0.6	0.0	5.1*	0.1	-0.5
CCOC(=O)/C=C/c1cc(F)ccc1O	.	-0.8	2.9	.	-1.3	0.6
CC(C)(C)c1ccc(S(=O)(=O)N2CCCC(C(=O)NCCN3CCC(Cc4ccccc4)CC3)C2)cc1 (stereo unspecified)	.	-1.2	-2.6	.	-3.2	-1.5
CCCNC(=O)c1cc2c3ccccc3n(C)c2s1	0.0	-0.5	0.1	-1.3	1.1	-0.6
Nc1cc(C(F)(F)F)ccc1Nc1ccccc1	1.5	0.9*	1.0	-0.3	0.6	0.2
Cc1ccc(S(=O)(=O)/C(C#N)=C/c2c[nH]c3ccccc23)cc1	-0.2	0.1	2.8	-0.8	4.5	0.6
C=CC[C@]12C[C@@H](OC)C(=O)C=C1O[C@@H](c1ccc(OC)c(OC)c1)[C@H]2C	1.2	-1.2	-1.2	-0.6	-0.4	-0.6
O=C(CN1CCN(c2ccc([N+](=O)[O-])cc2)CC1)Nc1nccs1	-4.9	-1.7	-5.0	1.3	-2.1	-0.9
CCCCCN1CCCCC(NC(=O)c2c(F)cccc2F)C1=O (stereo unspecified)	.	-1.6	0.5	.	2.4	0.2
Cn1c(CN2CCN(c3cccc(Cl)c3)CC2)nc2ccccc21	1.9	-0.6	0.1	-0.6	5.8*	-1.0
CC(NC(=O)CN1C(=O)NC2(CCCCCC2)C1=O)c1ccccc1Cl (stereo unspecified)	1.3	1.1*	-0.7	0.5	-0.9	0.8
Cc1ccccc1CN1C(=O)C(C)S/C1=N/N=C/c1ccco1 (stereo unspecified)	1.0	-0.7	-1.0	0.6	-0.2	-0.3
COC(=O)CCC(=O)c1oc2ccc(Br)cc2c1N	4.9	-0.5	11.0*	3.0	1.4	2.5
